Results: the supplement of paper PMC10849652
About 8,800 targets were measured; listed, in parts, are those with a hit and a random draw of the rest. About 0.5% of all pairs of compound and target were hits.

Key:
Experiment in all cases: log2 fold change, soluble protein after heating vs DMSO (PISA); higher = thermal stabilisation; K562 lysate, 10 uM; active = over 0.2 and 3.5 SD of the protein, either way, in both replicates (recomputed)
pictilisib = compound: CS(=O)(=O)N1CCN(Cc2cc3nc(-c4cccc5[nH]ncc45)nc(N4CCOCC4)c3s2)CC1 [pictilisib]
Procedure, shortened: (§1)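 K562 pellets were dounce-homogenised in PBS pH 7.4 containing 1 mM MgCl2, and the crude extract, at 1 mg/mL protein, was exposed to 10 μM compound for 30 min. Aliquots were heated for 3 min across 48°C-58°C, pooled, brought to 0.5% NP-40 at 4°C and spun at 21,000xg for 90 min, with the supernatant taken as soluble protein. TMTpro 16plex LC-MS/MS with equalised channel sums quantified that protein. Values are log-two fold changes in thermal stability relative to solvent controls, taken from duplicates.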

crizotinib = compound: C[C@@H](Oc1cc(-c2cnn(C3CCNCC3)c2)cnc1N)c1c(Cl)ccc(F)c1Cl [crizotinib]
Procedure, shortened: as §1

[1] = compound: C[C@H](C1=CC=C(C=C1)C(=O)NC2=C3C=CNC3=NC=C2)N
Procedure, shortened: as §1

duvelisib = compound: C[C@H](Nc1ncnc2nc[nH]c12)c1cc2cccc(Cl)c2c(=O)n1-c1ccccc1 [duvelisib]
Procedure, shortened: as §1

gandotinib = compound: Cc1cc(Nc2cc(CN3CCOCC3)c3nc(C)c(Cc4ccc(Cl)cc4F)n3n2)n[nH]1 [gandotinib]
Procedure, shortened: as §1

tozasertib = compound: Cc1cc(Nc2cc(N3CCN(C)CC3)nc(Sc3ccc(NC(=O)C4CC4)cc3)n2)n[nH]1 [tozasertib]
Procedure, shortened: as §1

doramapimod = compound: Cc1ccc(-n2nc(C(C)(C)C)cc2NC(=O)Nc2ccc(OCCN3CCOCC3)c3ccccc23)cc1 [doramapimod]
Procedure, shortened: as §1

bafetinib = compound: Cc1ccc(NC(=O)c2ccc(CN3CC[C@H](N(C)C)C3)c(C(F)(F)F)c2)cc1Nc1nccc(-c2cncnc2)n1 [bafetinib]
Procedure, shortened: as §1

[2] = compound: Cc1cccc(CC(=O)N2CCc3c2ccc(-c2cn(C)c4ncnc(N)c24)c3F)n1
Procedure, shortened: as §1

lapatinib = compound: CS(=O)(=O)CCNCc1ccc(-c2ccc3ncnc(Nc4ccc(OCc5cccc(F)c5)c(Cl)c4)c3c2)o1 [lapatinib]
Procedure, shortened: as §1

Measured: log2 fold change

CCND3 (UniProt P30281)
Sequence of UniProt P30281 (P30281 whole entry, looked up): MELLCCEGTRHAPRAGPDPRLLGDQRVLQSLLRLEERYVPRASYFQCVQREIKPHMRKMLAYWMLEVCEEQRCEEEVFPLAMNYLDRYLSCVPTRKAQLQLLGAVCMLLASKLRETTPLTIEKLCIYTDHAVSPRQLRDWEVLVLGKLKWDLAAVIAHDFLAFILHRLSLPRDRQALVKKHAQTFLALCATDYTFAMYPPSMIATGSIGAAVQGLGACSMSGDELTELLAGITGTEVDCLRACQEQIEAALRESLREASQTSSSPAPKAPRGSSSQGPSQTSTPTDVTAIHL
inactive: pictilisib -0.01 | crizotinib -0.083 | [1] -0.175 | duvelisib 0.015 | gandotinib -0.022 | tozasertib 0.073 | doramapimod 0.101 | bafetinib 0.003 | [2] 0.096

CAPNS1 (UniProt K7ES78)
inactive: lapatinib 0.162 | crizotinib 0.158 | duvelisib 0.17 | doramapimod -0.08

CEP152 (UniProt O94986)
Sequence of UniProt O94986 (O94986 whole entry, looked up): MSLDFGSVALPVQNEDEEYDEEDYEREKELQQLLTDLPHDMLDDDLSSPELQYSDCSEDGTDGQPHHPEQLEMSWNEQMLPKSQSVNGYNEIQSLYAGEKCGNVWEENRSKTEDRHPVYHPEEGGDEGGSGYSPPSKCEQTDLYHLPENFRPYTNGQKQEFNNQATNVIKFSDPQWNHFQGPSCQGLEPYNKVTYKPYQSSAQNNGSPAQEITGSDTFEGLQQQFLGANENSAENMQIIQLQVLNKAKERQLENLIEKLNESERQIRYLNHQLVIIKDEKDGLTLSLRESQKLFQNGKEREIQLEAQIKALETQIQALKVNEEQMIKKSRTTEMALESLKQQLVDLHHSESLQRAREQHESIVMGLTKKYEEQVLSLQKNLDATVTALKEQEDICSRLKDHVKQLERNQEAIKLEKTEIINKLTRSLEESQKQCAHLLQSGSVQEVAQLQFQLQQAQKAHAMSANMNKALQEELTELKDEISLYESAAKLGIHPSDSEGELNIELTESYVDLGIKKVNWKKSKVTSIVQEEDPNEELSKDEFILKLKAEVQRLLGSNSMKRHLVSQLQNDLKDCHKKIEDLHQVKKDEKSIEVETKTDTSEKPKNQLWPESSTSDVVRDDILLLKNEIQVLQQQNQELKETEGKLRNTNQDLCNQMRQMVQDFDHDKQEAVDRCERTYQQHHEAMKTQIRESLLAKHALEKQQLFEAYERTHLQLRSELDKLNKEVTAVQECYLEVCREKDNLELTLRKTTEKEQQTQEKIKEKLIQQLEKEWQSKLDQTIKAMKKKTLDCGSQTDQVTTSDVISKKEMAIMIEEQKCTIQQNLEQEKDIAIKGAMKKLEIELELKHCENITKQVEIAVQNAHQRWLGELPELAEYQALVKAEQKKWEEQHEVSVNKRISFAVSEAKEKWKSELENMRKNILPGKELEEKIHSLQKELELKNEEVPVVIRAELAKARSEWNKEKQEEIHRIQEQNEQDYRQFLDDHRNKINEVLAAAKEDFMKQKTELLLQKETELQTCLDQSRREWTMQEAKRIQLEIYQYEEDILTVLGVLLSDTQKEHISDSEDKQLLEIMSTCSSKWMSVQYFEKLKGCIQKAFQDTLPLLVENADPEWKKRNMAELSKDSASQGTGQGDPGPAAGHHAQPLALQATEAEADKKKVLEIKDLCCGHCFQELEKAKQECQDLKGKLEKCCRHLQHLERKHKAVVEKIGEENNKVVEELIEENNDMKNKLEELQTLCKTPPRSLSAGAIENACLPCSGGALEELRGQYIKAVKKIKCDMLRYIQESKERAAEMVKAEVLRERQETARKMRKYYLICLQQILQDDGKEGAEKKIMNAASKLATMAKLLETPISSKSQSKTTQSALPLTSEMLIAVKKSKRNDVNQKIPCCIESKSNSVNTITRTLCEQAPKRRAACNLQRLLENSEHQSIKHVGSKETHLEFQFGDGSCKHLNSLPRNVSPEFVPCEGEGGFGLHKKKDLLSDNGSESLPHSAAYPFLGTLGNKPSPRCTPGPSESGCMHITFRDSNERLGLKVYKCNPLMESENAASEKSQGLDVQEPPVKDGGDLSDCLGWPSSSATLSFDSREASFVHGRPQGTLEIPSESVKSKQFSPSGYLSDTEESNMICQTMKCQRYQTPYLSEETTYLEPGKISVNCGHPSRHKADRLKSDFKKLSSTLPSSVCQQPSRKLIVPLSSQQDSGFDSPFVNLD
inactive: pictilisib -0.013 | crizotinib -0.22 | [1] -0.089 | duvelisib -0.017 | gandotinib 0.006 | tozasertib -0.114 | doramapimod -0.057 | bafetinib -0.071 | [2] 0.058
